The structures appear in SMILES notation. About 1,300 (0.68%) of roughly 190,000 compounds were called active. No stated cut-off is given here; in the data, active means inhibition above about 50%; inactive means the rest. The sample as a whole holds a higher share of actives than the screen did.

Experimental findings from PubChem BioAssay AID1220 (Sanford-Burnham Center for Chemical Genomics, 2008) are described below.

Mannose-6-phosphate isomerase (Homo sapiens), sequence (P34949 whole entry, looked up): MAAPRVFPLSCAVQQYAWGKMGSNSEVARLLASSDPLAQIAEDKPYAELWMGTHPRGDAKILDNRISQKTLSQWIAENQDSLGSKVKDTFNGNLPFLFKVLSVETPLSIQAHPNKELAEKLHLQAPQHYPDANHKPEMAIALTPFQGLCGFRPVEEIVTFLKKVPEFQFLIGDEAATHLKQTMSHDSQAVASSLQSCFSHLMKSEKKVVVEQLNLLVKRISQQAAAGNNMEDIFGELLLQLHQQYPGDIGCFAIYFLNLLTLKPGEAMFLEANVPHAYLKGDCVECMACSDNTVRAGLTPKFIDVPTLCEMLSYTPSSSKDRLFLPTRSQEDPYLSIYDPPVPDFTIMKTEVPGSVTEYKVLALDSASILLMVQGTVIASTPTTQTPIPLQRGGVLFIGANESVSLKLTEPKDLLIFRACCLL

The assay has as its target Mannose-6-phosphate isomerase (Homo sapiens) (UniProt P34949). The experiment in a line: human PMI inhibitors, high substrate, primary screen, biochemical, fluorescence intensity, high mannose 6-phosphate (AID 1220). As to conditions: recombinant PMI enzyme, coupled fluorescence intensity; at 20 µM; active compounds read high.
In the case of `C=CCc1cc(/C=C/c2nc(O)c([N+](=O)[O-])c(=O)[nH]2)cc(OC)c1O`, the inhibition is 68.9% (active).

`CCOc1cc(N2CCOCC2)c(OCC)cc1NC(=O)C1CCCC1`: the inhibition is -1% (inactive). Consider `CCNc1nc2[nH]c(=O)c3c(c2s1)OC(N)=C(C#N)C3c1ccc(C)cc1` (stereo unspecified), for which the inhibition is 62.6% (active).

Regarding `Cc1cccc(NC(=O)CS(=O)(=O)c2cn(C)c3ccccc23)c1`, the inhibition was 17.7% (inactive).

On to `[O-]/C(=C(\C(=S)Nc1cccc2ccccc12)[n+]1ccccc1)c1ccc(Cl)s1`, for which the inhibition was 5.8% (inactive).

`COc1cc(/C=N/NC(N)=O)ccc1OC(=O)c1ccco1`: the inhibition was 3.7% (inactive). As for `COc1ccc(CNCc2ccco2)cc1OCc1ccccc1`, the figure is 10.6% (inactive); as for `N#C/C(=C\c1ccc(O)c([N+](=O)[O-])c1)c1nc2ccccc2s1`, 0.6% (inactive); as for `O=C(Cc1ccccc1[N+](=O)[O-])Nc1ccc2c(c1)OCO2`, 0% (inactive). As for `CCOc1ccccc1-c1nc(-c2ccc(NC(=O)Cc3ccc(OC)cc3)cc2)no1`, the figure is -5.8% (inactive); as for `O=[N+]([O-])c1ccc2c(c1Nc1ccccc1)=NC1(CCCCC1)N=2`, 58.9% (active); as for `COc1ccccc1/C=N/NC1=NCCCCC1`, 0.4% (inactive). With `CC(C)c1ccccc1NC(=S)NCc1ccccc1F`, the inhibition was 1.9% (inactive). `COC(=O)c1ccccc1NC(=O)CNc1cc(Cl)ccc1N1CCOCC1`: the inhibition is 9.8% (inactive). On to `C#CC(CC)(CC)NC(=O)Nc1ccccc1C(=O)OC`, for which the inhibition is 64.6% (active). As for `COC(=O)c1cccc([N+](=O)[O-])c1CN1CCCC(C(N)=O)C1` (stereo unspecified), the figure is -6.5% (inactive). Turning to `CCN(Cc1ccccc1)C(=O)CSc1nc(C)cc(C)c1C#N`, the inhibition was 5.3% (inactive). As for `CCN(c1ccccc1)S(=O)(=O)c1ccc(Cl)c(NC(=O)COC(=O)C2CC2C)c1` (stereo unspecified), the figure is 6.5% (inactive); as for `CCc1ccc(S(=O)(=O)ON2C(=O)c3ccccc3C2=O)cc1`, -11.4% (inactive); as for `Cc1cccc(NCc2ccccc2O)c1C`, 25.8% (inactive). As for `CCOC(=O)c1cc2c(ccn2C)n1Cc1ccc(Cl)cc1`, the inhibition was 52.4% (active). As for `N#C/C(=C\c1cc(Cl)ccc1O)C(=O)NC1CCCCC1`, the figure is 10.6% (inactive); as for `CN(C=[N+](C)C)c1cccc2c1C(=O)c1ccccc1C2=O`, 39.3% (inactive). As for `CCOc1cc(NC(=S)NCC2CCCO2)c(OCC)cc1NC(=O)c1ccc(OC)cc1` (stereo unspecified), the figure is 35% (inactive); as for `COc1ccc(NC(=O)N2CCN(S(C)(=O)=O)CC2)cc1OC`, 14% (inactive).

As to `CCCCN(C(=O)NC(=O)Nc1cccc(C)c1C)S(C)(=O)=O`, the inhibition is -3.7% (inactive). Regarding `CCn1c2ccccc2c2cc(NC(=O)C(=O)N3CCOCC3)ccc21`, the inhibition was 50.2% (active). Turning to `COc1ccc(CNC(=O)c2ccc(C(C)C)cc2)cc1`, the inhibition is 12.3% (inactive). Take `S=C1NCCOCCOCCNC(=S)N2CCOCCOCCN1CCOCCOCC2`: the inhibition was 11.7% (inactive). Regarding `Cc1ccc(Cl)cc1NC(=O)C[n+]1ccc(Cc2ccc([N+](=O)[O-])cc2)cc1`, the inhibition was 55.3% (active). For `O=C(CCN1CCOCC1)c1ccc(Cl)cc1`, the inhibition was 26.3% (inactive). On to `Cc1nn(Cc2c(F)c(F)c(F)c(F)c2F)c(C)c1NC(=O)c1ccc(COc2cc(Cl)ccc2Cl)cc1`, for which the inhibition is 0.7% (inactive). As for `COc1ccc(O)c(C=Nc2cc(NC(C)=O)c(Cl)cc2Cl)c1`, the figure is 19.4% (inactive); as for `CC(C)C(c1nnnn1C1CCCCC1)N1CCCc2ccccc21` (stereo unspecified), 8.3% (inactive); as for `COc1ccc(NC(=S)NCCN2CCOCC2)cc1`, -3.1% (inactive). Consider `COc1ccc(N/C=C/C(=O)C(F)(F)F)cc1`, for which the inhibition was 14.6% (inactive).

As to `Nn1cnnc1SCC(=O)Nc1ccc2c(c1)OCCO2`, the inhibition was 9.6% (inactive). As for `CCC1(C)COC2(OC1)C(=O)Nc1ccccc12` (stereo unspecified), the figure is 8.2% (inactive); as for `Cc1oc(C)c2c(=O)ccc3c(c12)OC(N)=C(C#N)C3c1ccccc1` (stereo unspecified), 2.8% (inactive); as for `CN(C)CCCCOc1cccc(Br)c1`, -14% (inactive). As for `O=C(C1CCCCC1)N1CCN(S(=O)(=O)c2ccc(Br)cc2)CC1`, the figure is 1.8% (inactive); as for `COc1ccc2c(c1)-c1nc(NC(=O)c3ccco3)sc1CC2`, 32.9% (inactive). As for `COC(=O)c1ccccc1NC(=O)N1CCN(C(=O)c2ccco2)CC1`, the figure is 13.1% (inactive); as for `Cc1ccc(C)c(N=Cc2ccc(-c3ccc([N+](=O)[O-])cc3)o2)c1`, 10.6% (inactive); as for `COc1ccc(/C=N/NC(=O)Cn2c(Cc3ccc(OC)c(OC)c3)nc3ccccc32)cc1OC`, 5.5% (inactive). With `NC(=O)C1CCN(C(=O)CSc2nc3ccccc3[nH]2)CC1`, the inhibition is 2.1% (inactive). Take `C=CCc1c(OC)ccc2ccc(=O)oc12`: the inhibition was 0.3% (inactive). For the compound `S=C(Nc1ccc(Cl)c(Cl)c1)N1CCOCC1`, the inhibition is 10.9% (inactive).

`COc1cc(CNCC2CCCO2)ccc1OCC(N)=O` (stereo unspecified): the inhibition is -5.5% (inactive). In the case of `CCOC(=O)c1c(/N=C/c2cc(C)ccc2O)sc2c1CCN(C)C2`, the inhibition is -5.7% (inactive). As for `CCNC(=S)Nc1ccc(Cl)c(C(F)(F)F)c1`, the figure is 7.2% (inactive). `CCN1CCN(C(=O)Nc2ccc(OC)cc2OC)CC1`: the inhibition was 34.3% (inactive). As for `COc1cc(C(=O)NCCC(=O)N2CCN(C)CC2)cc(OC)c1OC`, the figure is -1% (inactive); as for `CC(C)(C)C1=CC(=O)C(N2CCOCC2)=CC1=O`, 65.3% (active); as for `CCNCc1ccc(OCc2ccccc2F)c(OC)c1`, -4.4% (inactive). For the compound `O=C(NCCC1=CCCCC1)C(=O)NCC(c1ccco1)N1CCN(c2ccc(F)cc2)CC1` (stereo unspecified), the inhibition was 2.7% (inactive). For `COCc1c(C(=O)N/N=C(/C)c2ccccc2)nnn1-c1nonc1N`, the inhibition is 6.3% (inactive). Take `NNc1ccc2c(C(F)(F)F)cc(C(F)(F)F)nc2n1`: the inhibition is -7.7% (inactive).

As for `Cc1cc(C)c2cccc(N)c2n1`, the inhibition was 64% (active). Turning to `Cc1ccccc1Cn1nnc(-c2ccc3c(c2)OCO3)n1`, the inhibition is 12.9% (inactive). `CCCCC(=Nc1ccc(N)cc1)C1=C(O)C(C(=O)OC)C(C)(C)CC1=O` (stereo unspecified): the inhibition is 15.5% (inactive). As for `CC(=O)N1CCC2(CC1)CC(=O)c1cc(OCC(=O)N3CCOCC3)ccc1O2`, the figure is -1.2% (inactive).

Consider `CN(C)S(=O)(=O)c1ccc(Cl)c(NC(=O)CSc2nc3ccccc3c(=O)n2CCCN2CCOCC2)c1`, for which the inhibition was 4.7% (inactive). As for `O=C(N/N=C/c1c[nH]c2ccccc12)c1cc(-c2ccccc2)n[nH]1`, the figure is -2.4% (inactive); as for `CC1CCC(NC(=O)Cn2cc3c(n2)CCCC3)CC1` (stereo unspecified), 3.7% (inactive); as for `COc1cc(C2/C(=C(\O)c3ccc4c(c3)CC(C)O4)C(=O)C(=O)N2CCCn2ccnc2)ccc1O` (stereo unspecified), 54.7% (active). As for `CCOc1cc(NC(=S)NCC2CCCO2)c(OCC)cc1NC(=O)c1cccc(F)c1` (stereo unspecified), the figure is 53.7% (active); as for `C/C(=C\C(=S)Nc1ccccc1)Nc1ccccc1`, -1.1% (inactive); as for `COC(=O)COc1ccc(S(=O)(=O)NCc2cccnc2)cc1`, 4.3% (inactive). On to `CCN(CC)C(=O)COC(=O)c1cc(-c2ccc(OC)cc2)nc2ccccc12`, for which the inhibition is 7% (inactive). As for `O=C(NC(=S)Nc1ccc2c(c1)C(=O)c1ccccc1C2=O)c1ccc(F)cc1`, the figure is -25.8% (inactive); as for `COc1ccc(-n2c(SCC(=O)Nc3nccs3)nc3c(c2=O)SCC3)cc1`, 11.9% (inactive).

`O=C(CNCc1ccccn1)Nc1cc(S(=O)(=O)N2CCCCC2)ccc1Cl`: the inhibition is 55.4% (active). In the case of `COc1cccc(C=Nc2ccc3c(c2)OCCO3)c1O`, the inhibition was 34.6% (inactive). As for `COc1ccc(NC2SC(=O)N(CC(=O)O)C2=O)cc1` (stereo unspecified), the figure is 12.1% (inactive); as for `Oc1ccc(Cl)cc1C=Nc1ccc(Br)cc1`, 8.3% (inactive); as for `CSc1nsc(/C=C/Nc2ccc(O)cc2C)c1C#N`, 65.8% (active). `CCOC(=O)C1Sc2[nH]c(=O)sc2C(c2ccc(Cl)cc2)C1C(=O)OCC` (stereo unspecified): the inhibition is -88.8% (inactive). On to `CC(C)C(O)(C#CCN1CCCCC1)C(C)C`, for which the inhibition was 2.1% (inactive). With `CCOC(=O)C(Cc1ccccc1)c1ccnc2nc(N)nn12` (stereo unspecified), the inhibition is -9.3% (inactive).

With `CCn1c(CN2CCN(C(=O)c3ccco3)CC2)nc2c1c(=O)n(C)c(=O)n2C`, the inhibition is -1% (inactive). For `CC(=O)Nc1ccc(N(C(=O)CNC(=O)c2ccco2)C(C(=O)NCc2ccco2)c2ccccc2F)cc1` (stereo unspecified), the inhibition was 60.4% (active).

As for `CCS(=O)c1ccccc1C(=O)O` (stereo unspecified), the inhibition is 9.5% (inactive). As for `N#CC1=C2SCN(Cc3ccccc3)CN2C(=O)CC1c1ccccc1F` (stereo unspecified), the figure is 52.1% (active); as for `CCOC(=O)c1c(C)oc2c(CC(=O)c3ccccc3)c(Cl)c(O)c(O)c12`, 8.9% (inactive); as for `Cc1ccc(OCCn2cnc3ccccc3c2=O)c([N+](=O)[O-])c1`, 0.1% (inactive). With `CCc1ccc(NC(=O)c2c(C(=O)Nc3ccccc3)sc3nc(C)cc(=O)n23)cc1`, the inhibition is -2.4% (inactive). As for `c1ccc(NC2=Nc3cccc4cccc2c34)cc1`, the figure is 9.8% (inactive). As for `COc1ccc(N2CCN(c3nc4ccc(C)cn4c(=O)c3C=O)CC2)cc1`, the figure is 56.9% (active); as for `Cn1c(CN2CCCC2)nc2cc(NC(=O)c3cccs3)ccc21`, -21.8% (inactive); as for `CN(C)CCCN(C(=O)CCc1ccccc1)c1nc2c(F)cccc2s1`, 4% (inactive). As for `CC(CCc1ccccc1)NC(=O)CN1CCN(c2ccccc2)CC1` (stereo unspecified), the figure is 8.2% (inactive); as for `CCCCN1C(=O)Cc2c1nc(N)c1c(N)nc(N(CCC)CCC)c(C#N)c21`, 56% (active). Turning to `CCNC(=S)N1CCN(C(c2ccccc2)c2ccccc2)CC1`, the inhibition was 18.7% (inactive).

Take `O=C(C1CCCCN1S(=O)(=O)c1ccccc1)N1CCN(Cc2ccccc2)CC1` (stereo unspecified): the inhibition was -3.3% (inactive).

Regarding `CC(/C=N/NC(=O)c1cc(-c2ccccc2)nc2ccccc12)=C\c1ccco1`, the inhibition is 63.2% (active).
